# Assay outcomes deposited in PubChem by National Center for Advancing Translational Sciences (NCATS).
# HTT aggregate = mutant huntingtin aggregation inhibition | PC12 HttQ103-GFP aggregates, Acumen cytometry, 40 h | 220,000 compounds, 1.1% hits | AID 1688 | Potency, µM (series often up to 46.1 µM), hits mostly inhibitors; active means well fitted curve in the direction sought with a large enough effect; inconclusive means small, poorly fitted or top-dose-only effect, or another doubt; inactive means no such curve, though single readings can be large; an effect the other way counts as inactive or inconclusive; further: nearly all actives have a fitted effect of over 60% in size
#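 Using laser scanning cytometry, GFP-positive aggregates were counted after lysis of PC12 cells induced with 100 nM tebufenozide to express HTT exon 1 Q103–GFP. Compounds were tested in titration.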
# ALDH1A1 block = blocks purified human ALDH1A1 activity; Purified ALDH1A1, NADH fluorescence, propionaldehyde substrate; 220,000 compounds, 7.3% hits; Potency, µM (highest dose often 75.3 µM), most hits filed as inhibitors
# Target sequence (P00352 whole entry, looked up): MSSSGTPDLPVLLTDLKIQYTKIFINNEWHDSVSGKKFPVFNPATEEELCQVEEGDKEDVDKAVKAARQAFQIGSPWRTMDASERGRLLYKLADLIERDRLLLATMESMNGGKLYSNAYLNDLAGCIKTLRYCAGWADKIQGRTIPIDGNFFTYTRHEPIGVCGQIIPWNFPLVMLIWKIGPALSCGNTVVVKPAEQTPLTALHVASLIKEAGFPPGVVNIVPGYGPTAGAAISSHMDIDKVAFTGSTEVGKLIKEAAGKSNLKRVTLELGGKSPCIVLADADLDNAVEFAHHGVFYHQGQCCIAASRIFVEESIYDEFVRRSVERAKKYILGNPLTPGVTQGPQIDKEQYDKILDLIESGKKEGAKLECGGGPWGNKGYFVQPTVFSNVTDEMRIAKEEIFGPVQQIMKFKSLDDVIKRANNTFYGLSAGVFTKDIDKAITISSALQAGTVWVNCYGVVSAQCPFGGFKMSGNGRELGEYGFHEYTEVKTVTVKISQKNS
# HTT cytoprotect = Huntington cell model cytoprotection by ATP luminescence; PC12 HTT-Q103 induced, cytoprotection, ATP luminescence, 40 h; Potency, µM (top dose mostly 56.4 µM), most hits filed as activators; 230,000 compounds, 0.14% hits; active means well fitted curve in the direction sought with a large enough effect; inconclusive means small, poorly fitted or top-dose-only effect, or another doubt; inactive means no such curve, though single readings can be large; an effect the other way counts as inactive or inconclusive; further: nearly all actives have a fitted effect of over 45% in size
#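 Readout: ATPlite luminescence (ATP level). Model: stable PC12, inducible Htt exon1 Q103-GFP. Inducer: tebufenozide, 100 nM final. Compounds: dose series. No G418 in medium.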
# LMNA splice mod = LMNA splicing modulation; HeLa LMNA splicing GFP/RFP minigene ratio, 48 h; Potency, µM (doses to about 46.1 µM), actives largely listed as inhibitors; 200,000 compounds, 0.01% hits; AID 1487; active means well fitted inhibition curve with a large enough effect in the signal ratio, with a control signal flat, not every such curve was filed as active; inconclusive means small, poorly fitted or top-dose-only effect, or effect the other way, or a change in a side signal; the % refers to the signal ratio
#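 S3 HeLa stable clones carrying a lamin A-EGFP splicing minigene plus DsRed2 were seeded at 600 cells/well in Opti-MEM with 2% FBS, pin-dosed and incubated 48 h at 37°C. Acumen cytometry (488 nm) gave the GFP/RFP total-intensity ratio.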
# HPGD block = HPGD (human) dehydrogenase inhibition | Potency, µM, most hits filed as inhibitors | purified HPGD, NADH fluorescence kinetic, PGE2 substrate | 150,000 compounds, 4.3% hits | P15428 | AID 894
# Target sequence (P15428 whole entry, looked up): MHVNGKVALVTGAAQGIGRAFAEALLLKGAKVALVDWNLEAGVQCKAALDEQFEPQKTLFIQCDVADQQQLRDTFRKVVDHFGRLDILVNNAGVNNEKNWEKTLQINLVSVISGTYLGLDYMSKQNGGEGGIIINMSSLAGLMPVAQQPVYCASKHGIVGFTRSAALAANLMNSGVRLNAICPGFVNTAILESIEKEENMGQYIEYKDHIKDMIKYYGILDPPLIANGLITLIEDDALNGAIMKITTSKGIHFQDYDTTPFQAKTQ
#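 20 nM HPGD preincubated 15 min at room temperature with compound in 50 mM Tris-HCl pH 8, 0.01% Tween 20. Started with 1 mM NAD+ and 30 uM prostaglandin E2; NADH fluorescence (360/450 nm) read 5 times over 30-s intervals, last minus first.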
# A number is an active result; n = inactive; u = inconclusive; x = no result given; [ ] = another dose, or the depositor's remark. Most compounds without a hit are left out; they make up all but 8.8% or so of the library. Unless noted, the call rests on the fitted dose curve; in most records, active means well fitted inhibition curve with a large enough effect (not every such curve was filed as active); inconclusive means small, poorly fitted or top-dose-only effect, or another doubt; inactive means no such curve, though single readings can be large or run the other way.
SMILES,HTT aggregate,ALDH1A1 block,HTT cytoprotect,LMNA splice mod,HPGD block
Nc1[nH]nc2nc3ccccc3cc12,n,n,n,x,x
COC(=O)[C@@]1(Cc2ccccc2)[C@H]2c3cc(C(=O)N4CCCC4)n(Cc4ccc(C(F)(F)F)nc4)c3C[C@H]2CN1C(=O)c1ccccc1,x,n,n,x,n
C/C(=C\C(=O)c1ccccc1)Nc1ccc(O)cc1,n,n,n,n,n
Cc1cc(C)nc(N(C#N)Cc2ccccc2)n1,n,14µM,n[0.074 µM],n,n
NC(=O)C1(N2CCCCC2)CCN(C(=S)Nc2cccc(Cl)c2)CC1,n,n,n[10 µM],u,n
COc1cccc(NC(=O)CSc2nnc(Cc3cccn3C)n2-c2ccc(F)cc2)c1,n,14µM,n,n,n
COc1ccc(/C=C(\C#N)C(=O)OC2CCOC2=O)cc1 (stereo unspecified),n,17.8µM,n,u,x
Nc1ncnc(Sc2ncccn2)c1[N+](=O)[O-],5.01µM,n,n[10 µM],u,x
c1ccc(Cn2ccnc2SCc2nnc(-c3ccccc3)o2)cc1,u,n,n,u,25µM
CCCCn1c(N)c(N(CC)C(=O)CCc2ccccc2)c(=O)[nH]c1=O,n,n,n[10 µM],n,n
Cc1cc(C)cc(NS(=O)(=O)c2ccc(NC(=S)NC(=O)c3cccs3)cc2)c1,n,10µM,x,u,n
Cc1noc(C)c1C(=O)N1CCC[C@@]2(CCN(c3ccccn3)C2)C1,x,n,n,x,n
CCC(C)NC(=S)N1CCN(Cc2ccccc2)CC1 (stereo unspecified),0.562µM,n,x,x,x
O=C1CCCC=C1[C@@H](O)C1CCCCC1,x,n[13.5 µM],u,x,x
CC(=O)Oc1ccc(/C=C/C(=O)CC2OC(Oc3cc(OC(C)=O)c4c(c3)O[C@@H](c3ccc(OC(C)=O)cc3)CC4=O)C(OC(C)=O)C(OC(C)=O)C2OC(C)=O)cc1 (stereo partly specified),x,n,n[1.9 µM],x,n
CCO[C@H]1OC(C(=O)O)=C[C@@H](C2CC2)[C@@H]1CCCO,n[9.22 µM],n,n[10 µM],x,x
CCCOc1ccc(N2C(=O)CC(N3CCN(c4nc5ccccc5s4)CC3)C2=O)cc1 (stereo unspecified),n,14µM,n[10 µM],n,n
O=C(CSc1nnc(-c2cccnc2)o1)c1cc2ccccc2oc1=O,u,u,n,n,n
COC(=O)c1sc(=S)n(-c2cc(F)ccc2F)c1N,n,25µM,n[0.074 µM],n[0.0737 µM],28µM
Cc1noc(C)c1CSc1nnc(-c2ccccc2)n1N,n,10µM,n,n,20µM
COc1ccc(NC(C)=O)cc1C#N,n,3.2µM,n,n,x
O=C(c1cccs1)N1CCN(Cc2ccccc2[N+](=O)[O-])CC1,n,25.1µM,x,u,n
COc1ccc(N=C2SC(CC(=O)Nc3ccccc3)C(=O)N2Cc2ccccn2)cc1 (stereo unspecified),n,2.2µM,u,u,x
O=C(NC(Cc1ccccc1)c1nc2ccccc2[nH]1)c1ccc(Cl)c([N+](=O)[O-])c1 (stereo unspecified),7.94µM,n,n[10 µM],n,x
O=C(CCCc1ccccc1)NCc1cn2ccsc2n1,u,n,n,n,n
SMILES,HTT aggregate,ALDH1A1 block,HTT cytoprotect,LMNA splice mod,HPGD block
Cc1noc(C)c1COc1ccc(C(=O)OCC(=O)NCc2ccccc2Cl)cc1,n,n,n[10 µM],n,n
O=C(COCc1cc(-c2cccs2)on1)Nc1ccc(OC(F)(F)F)cc1,x,x,x,n,x
CCN(CC)S(=O)(=O)c1ccc(N2CCOCC2)c(NC(=O)c2ccc(F)cc2)c1,n,u,n,n,x
COc1ccc(C2C(C#N)=C(N)OC3=C2C(=O)CCC3)cc1OC (stereo unspecified),x,n,x,n,x
COC(=O)C1=C(C)NC(=O)CC1c1ccccc1 (stereo unspecified),n,n,n[1.9 µM],n,n
O=c1c(-c2cc(O)c(O)c(O)c2)coc2cc(O)c(O)c(O)c12,x,25µM,n,x,7.1µM
COC(=O)c1c(NC(=O)Cc2cccs2)sc(C(=O)N2CCCCC2)c1C,u,4.47µM,n[10 µM],n,15.8µM
CC(=O)Nc1c(O)nc(SCC(=O)Nc2ccc(C(C)=O)cc2)[nH]c1=O,n,11µM,n,n,n
Cc1ccccc1OCC(=O)Nc1cccc(C(=O)OCc2cc(=O)n3c(C)csc3n2)c1,x,x,x,n,x
O=C(NCc1ccc2c(c1)OCO2)C1CCN(S(=O)(=O)N2CCCCC2)CC1,n,5.01µM,x,u,n
O=C(Nc1ccccc1N1CCOCC1)c1ccc(N2CCOCC2)c([N+](=O)[O-])c1,n,u,x,x,x
Cc1c(C(=O)Nc2ccc(-c3nnc4n3CCCCC4)cc2)oc2c1ccc1ccccc12,n,n,n[10 µM],u,u
CCC(C)[C@@H](NC(=O)OC(C)(C)C)c1nnc(S(=O)(=O)Cc2cccc(C)c2)o1 (stereo partly specified),u,n,n,u,14.1µM
O=C(COC(=O)c1ccc(O)cc1)Nc1ccc(Cl)cc1,n[9.22 µM],8.9µM,n,x,x
Cc1ccccc1OCCOc1ccccc1C=C(C#N)C#N,n,3.5µM,n[10 µM],u,n
Cc1cc[n+](-c2[nH]c(=O)sc2/C=N/N=C(\[O-])CCn2c3ccccc3c3ccccc32)cc1,n[9.22 µM],n,n[10 µM],x,x
Nc1nc2c(c(=O)[nH]1)C(c1cccc3ccccc13)C1=C(N2)c2ccccc2C1=O (stereo unspecified),n,3.2µM,n,x,x
O=C(O)CCc1nn2c3ccccc3n(CC(=O)c3cccs3)c2nc1=O,n,u,n,x,x
CC(=O)OC[C@@H]1O[C@H](C/C=N\OC[C@@H](O)COCc2ccco2)C=C[C@@H]1OC(C)=O,x,n[13.5 µM],n[10 µM],x,x
CCC(OC(=O)c1nsc(Cl)c1Cl)C(=O)NC(C)(C)C (stereo unspecified),n,n,n,n,x
Cc1ccc(-c2nn3c(C)nnc3s2)cc1NC(=O)c1ccc(-c2ccc(Cl)cc2Cl)o1,n[9.22 µM],u,n[0.074 µM],n,u
Cc1ccc(/C=C2/SC(=O)NC2=S)o1,n,14µM,n,x,x
NNc1nnc(-c2ccccc2)c(-c2ccccc2)n1,n[9.22 µM],13µM,n,u,n
COc1ccc(-c2cc(-c3n[nH]c(=S)n3-c3ccccc3OC)[nH]n2)cc1,n,u,x,n,11µM
Cc1ccc(-c2n[nH]c(=S)c3ccccc23)cc1,n,0.35µM,n[10 µM],n,x
SMILES,HTT aggregate,ALDH1A1 block,HTT cytoprotect,LMNA splice mod,HPGD block
CC1CCCC(NS(=O)(=O)c2ccc3c(c2)OCCO3)C1C (stereo unspecified),u,14µM,n[10 µM],n,n
COCC(=O)N1CCC2(CC1)CCN(c1ccncc1)CC2,x,n,u,x,n
Cn1c(C(=O)N2CCCC(C(=O)NCCc3ccccc3)C2)cc2sccc21 (stereo unspecified),u,11.2µM,n,n,n
O=S(=O)(O)c1nc2ccccc2n1Cc1cccc2ccccc12,n[9.22 µM],x,n[10 µM],x,x
O=C(NCCc1ccc(Cl)cc1)/C(=C/c1cccnc1)NC(=O)c1ccccc1,n,n,n[10 µM],n,n
N#Cc1cccc(-n2nnnc2-c2ccccn2)c1,11µM,u,n[10 µM],n,x
O=C(Cc1ccc(Cl)cc1Cl)Nc1cccc(S(=O)(=O)Nc2ccccc2F)c1,n,3.5µM,n[10 µM],u,3.5µM
CC1Cc2ccccc2N1c1ncnc(N)c1[N+](=O)[O-] (stereo unspecified),0.891µM,u,u,u,x
O=C(CN(Cc1ccccc1Cl)C(=O)c1ccc(CN2CCOCC2)o1)NCc1ccccc1,n,13µM,n[10 µM],n,n
COc1ccc(CCNC(=O)CSc2n[nH]c(-c3ccccc3Cl)n2)cc1OC,x,x,x,n,x
